In ChEMBL document CHEMBL1201862, “PubChem BioAssay data set” (2004):
Out of some 400,000 compounds screened, about 2,100 (0.53%) were called active. Inconclusive results (about 14%) are left out. No rule for the calls is given here. The list comes from a sample in which actives are over-represented; it also holds similar structures and randomly drawn compounds.

target: Ataxin-2 (Homo sapiens) (UniProt Q99700); assay: qHTS for Inhibitors of ATXN expression.; type: functional
Sequence (Q99700 whole entry): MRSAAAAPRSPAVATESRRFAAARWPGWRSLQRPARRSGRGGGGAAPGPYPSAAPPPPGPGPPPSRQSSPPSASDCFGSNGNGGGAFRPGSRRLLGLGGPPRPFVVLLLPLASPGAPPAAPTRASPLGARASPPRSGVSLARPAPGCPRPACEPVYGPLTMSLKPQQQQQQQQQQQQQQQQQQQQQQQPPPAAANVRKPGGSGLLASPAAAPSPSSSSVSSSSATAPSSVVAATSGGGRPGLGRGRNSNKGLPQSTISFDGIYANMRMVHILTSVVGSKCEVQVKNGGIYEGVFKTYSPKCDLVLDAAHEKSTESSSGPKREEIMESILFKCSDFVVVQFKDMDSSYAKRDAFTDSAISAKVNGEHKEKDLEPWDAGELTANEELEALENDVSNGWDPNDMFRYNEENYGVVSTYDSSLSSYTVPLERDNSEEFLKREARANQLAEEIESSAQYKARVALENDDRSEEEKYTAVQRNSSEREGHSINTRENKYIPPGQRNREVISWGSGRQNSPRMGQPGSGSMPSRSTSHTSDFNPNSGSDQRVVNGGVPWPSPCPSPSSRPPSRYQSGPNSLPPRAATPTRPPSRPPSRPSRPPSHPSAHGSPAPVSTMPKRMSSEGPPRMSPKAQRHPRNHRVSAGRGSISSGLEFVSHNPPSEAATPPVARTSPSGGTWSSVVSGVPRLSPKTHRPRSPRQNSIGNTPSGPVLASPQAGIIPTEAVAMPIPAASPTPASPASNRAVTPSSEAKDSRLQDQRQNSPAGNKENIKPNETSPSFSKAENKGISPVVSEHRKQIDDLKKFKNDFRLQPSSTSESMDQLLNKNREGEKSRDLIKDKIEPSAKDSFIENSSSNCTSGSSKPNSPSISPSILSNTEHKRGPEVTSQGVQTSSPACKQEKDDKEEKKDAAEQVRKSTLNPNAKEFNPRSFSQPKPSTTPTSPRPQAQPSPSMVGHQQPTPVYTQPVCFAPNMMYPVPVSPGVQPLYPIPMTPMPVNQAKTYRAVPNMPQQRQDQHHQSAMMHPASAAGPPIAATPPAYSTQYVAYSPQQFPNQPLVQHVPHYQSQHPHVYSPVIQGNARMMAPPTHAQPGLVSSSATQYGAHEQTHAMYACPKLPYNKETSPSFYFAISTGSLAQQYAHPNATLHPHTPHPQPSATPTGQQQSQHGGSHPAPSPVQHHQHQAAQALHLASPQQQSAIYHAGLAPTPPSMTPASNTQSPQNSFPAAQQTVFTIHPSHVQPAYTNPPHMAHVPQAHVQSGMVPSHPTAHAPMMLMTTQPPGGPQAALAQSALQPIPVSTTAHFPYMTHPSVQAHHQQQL

| Structure (SMILES) | Potency |
| --- | --- |
| COc1ccc(-c2csc(NC(=O)CCNC(=O)c3ccco3)n2)cc1OC | inactive |
| COc1ccc(/C=C(\C)C(=O)c2c(C)cc(C)nc2O)cc1 | inactive |
| COc1cc2c(cc1OC)C(C)N(S(=O)(=O)c1cnc(Cl)c(Cl)c1)CC2 (configuration not stated) | 12.6 µM (active) |
| N#Cc1c(N)n(CCc2ccc(F)cc2)c2nc3ccccc3nc12 | inactive |
| O=C/C(=C\Nc1ccc(S(=O)(=O)CCO)cc1)c1nc2cc(Cl)ccc2o1 | inactive |
| OCCNc1c2ccccc2nc2c(F)c(F)c(F)c(F)c12 | inactive |
| CCCn1c(/C=N/Nc2nc3ccccc3[nH]2)nc2ccccc21 | 35.5 µM (active) |
| COc1cc(/C=C2\COC/C(=C\c3ccc(O)c(OC)c3)C2=O)ccc1O | 31.6 µM (active) |
| O=C(/C=C/Nc1ccc(S(=O)(=O)Nc2ncccn2)cc1)c1ccc(Cl)c(Cl)c1 | inactive |
| COc1ccc(OC)c(/C=C2\Oc3cc(OCC(=O)N4CCC[C@H]4C(=O)O)ccc3C2=O)c1 | inactive |
| CCCCCc1cc(=O)oc2c(C(CCN3CCCC3)c3cc(OC)c(OC)c(OC)c3)c(OC)cc(OC)c12 (configuration not stated) | 35.5 µM (active) |
| CCOc1ccc2c(c1)C(N(CCN1CCOCC1)C(=O)Nc1ccccc1)CC(C)(C)O2 (configuration not stated) | inactive |
| Cc1ccc(C(=O)c2oc3ccccc3c2NC(=O)c2cc(-c3ccccc3O)[nH]n2)cc1 | inactive |
| O=C(OCCN1C(=O)c2cccc3c(N4CCOCC4)ccc(c23)C1=O)c1ccc(Cl)cc1Cl | inactive |
| CC1(Cc2cccc(C(F)(F)F)c2)C(=O)Nc2ccc(-c3ccc(F)c(Cl)c3)cc21 (configuration not stated) | 39.8 µM (active) |
| CC(C)C(N)c1csc(NC(=O)Nc2cccc(C(F)(F)F)c2)n1 (configuration not stated) | 35.5 µM (active) |
| CCc1cccc(NC(=O)CCS(=O)(=O)c2ccc(Br)cc2)c1 | inactive |
| CCN(CC)C(=O)c1cccc(NC(=O)c2cc(C3CC3)nc3c2cnn3C(C)C)c1 | inactive |
| Oc1nc2ccccc2nc1Cc1ccc(Cl)cc1 | inactive |
| CCCCN(CCCC)CC(O)Cn1cc(/C=C/C(=O)c2ccccc2)c2ccccc21 (configuration not stated) | inactive |
| CN(C)/C=C1\Oc2ccc3ccccc3c2C1=O | inactive |
| OC(CN1CCN(C(c2ccccc2)c2ccccc2)CC1)c1ccc(Br)cc1 (configuration not stated) | inactive |
| COc1c(C)cc(S(=O)(=O)NCc2ccco2)c(C)c1C | inactive |

| Structure (SMILES) | Potency |
| --- | --- |
| O=C(OCCN1C(=O)c2cccc3c(N4CCOCC4)ccc(c23)C1=O)c1cccc(Cl)c1 | inactive |
| CCCSc1nnc(NC(=O)c2sc3nc(-c4cccs4)ccc3c2N)s1 | inactive |
| O=[N+]([O-])c1cc(-c2ncccn2)c([N+](=O)[O-])s1 | 25.1 µM (active) |
| Nc1cccc2c1C(=O)N(C(=O)/C=C/c1ccc(F)cc1)C2=O | inactive |
| CCOC(=O)CN1N=C(c2ccc(Cl)cc2)CCC1=O | inactive |
| CN(C)/C=N/C(=S)Nc1cc(Cl)cc(Cl)c1 | inactive |
| Clc1ccc(-c2nc3cnccn3c2NC2CCCC2)cc1 | inactive |
| CCC/C=C/c1ccc(CN2C(CC(C)C)C(=O)N(Cc3cn(CCC4OCCO4)nn3)CCS2(=O)=O)cc1 (configuration not stated) | 35.5 µM (active) |
| Cc1ccc(S(=O)(=O)N2CCN(C(=O)c3cc(C4CC4)nc4c3cnn4C(C)C)CC2)cc1 | inactive |
| COc1cccc(C(c2nnnn2C2CCCC2)N2CCN(C/C=C/c3ccccc3)CC2)c1OC (configuration not stated) | 17.8 µM (active) |
| COc1cc2nc(NC(=O)c3ccc(S(=O)(=O)N4CCCC4)cc3)sc2cc1OC | inactive |
| O=C1CS/C(=N/N=C/c2ccccc2)N1Cc1ccco1 | inactive |
| O=C(Nc1cc[n+](-c2nc3ccccc3nc2[N-]S(=O)(=O)c2ccc(Cl)cc2)cc1)c1cccs1 | inactive |
| COc1ccc(C2=NN(C(=O)COC(=O)c3ccc(S(C)(=O)=O)c([N+](=O)[O-])c3)C(c3ccco3)C2)cc1 (configuration not stated) | 23.8 µM (active) |
| Cc1ccc(NC(=O)Cn2ncc(Cl)c(Cl)c2=O)cc1S(=O)(=O)N1CCCCC1 | 31.6 µM (active) |
| COc1ccc(C2OC3=Nc4cc(C)c(C)cc4NC3=C2O)cc1 (configuration not stated) | inactive |
| CC(C)c1ccc(CNc2nc(NCC3CC3)nc3ccsc23)cc1 | 28.2 µM (active) |
| Fc1ccc2cnc(-c3ccccc3)c(-c3cc(C(F)(F)F)cc(C(F)(F)F)c3)c2c1 | 35.5 µM (active) |
| CCCCC[C@H](C)N1C[C@H](COCc2ccccc2)Oc2cc(N3CC[C@H](N(C)C)C3)ccc2S1(=O)=O | 39.8 µM (active) |
| CCc1cc(=O)oc2c(CN3CCCC3)c(O)c(Cl)cc12 | inactive |
| CC(C)c1ccc(/C=C2\Oc3c(ccc(O)c3CN3CCN(C)CC3)C2=O)cc1 | inactive |
| COC(=O)c1sc2nc3c(cc2c1N)CCCC3 | inactive |
| CCOc1cc(Br)c(/C=C2/C(=O)N(C)C(=S)N2CC(=O)OC)cc1OC | inactive |

| Structure (SMILES) | Potency |
| --- | --- |
| O=C1C(Cl)=C(NC2CCCCC2)C(=O)N1Cc1ccccc1 | inactive |
| NC(=O)C1=CC2C3C=CC2(O)C(=O)OC3O1 (configuration not stated) | 16.8 µM (active) |
| NC(=O)c1ccc(NC(=O)CNC(c2ccccc2)c2ccccc2)cc1 | inactive |
| Cc1ccc2c(c1)C(c1ccccc1)N(C(=O)COc1ccc(Cl)cc1Cl)CC(=O)N2 (configuration not stated) | 28.2 µM (active) |
| CC(=O)Nc1ccc(NC(=O)CCC(=O)Oc2ccc(C)cc2)cc1 | inactive |
| CCOC(=O)N1CCN(S(=O)(=O)c2c(C)nc3scc(C)n3c2=O)CC1 | inactive |
| C=CCNC(S)=Nc1ccc(Br)cc1F | inactive |
| C/C(=N\NC(=O)Cc1csc(N2CCOCC2)n1)c1ccc(Cl)c(Cl)c1 | inactive |
| COC(=O)c1cc(N2CCN(C)CC2)nc2ccccc12 | inactive |
| COc1ccccc1N1C(=O)C2C(C(=O)c3ccccc3)=NN(c3ccccc3OC)C2C1=O (configuration not stated) | inactive |
| COC(=O)c1ccccc1-c1c2ccc(=N)cc-2oc2cc(N)ccc12 | inactive |
| COc1cccc(/C=N/NC(=O)c2c(C)nc3ccc(Cl)cn23)c1OC | inactive |
| COc1ccc(-c2cc(-c3ccc(N)cc3)nc(N)c2C#N)cc1OC | inactive |
| COCCNc1oc(/C=C/c2ccccc2)nc1C#N | inactive |
| Cc1ccc(N2C(=O)/C(=C/Nn3cnnc3)c3ccccc3C2=O)cc1 | inactive |
| Cc1cc(C(F)(F)F)c2c(N)c(C(=O)Nc3cc(C)on3)sc2n1 | inactive |
| CCCCCn1nc(-c2ccccc2)c2nc3ccccc3nc21 | inactive |
| O=C(NCCCNC(=O)c1cnccn1)c1ccc(Br)cc1 | inactive |
| CCOc1ccc(CN(C)C(=O)CCl)cc1 | 12.6 µM (active) |
| c1ccc(-c2nc(N3CCCC3)nc3ccccc23)cc1 | inactive |
| Cc1cc(/N=C/C=C2/N(C)c3ccccc3C2(C)C)n(CCC#N)n1 | 15.8 µM (active) |
